The list is not random: actives were taken first. Their share in the collection is about 1.7%.
HEK293 tox: cytotoxicity in counter-screen for GLP-1R inverse agonists. HEK293 cAMP-luciferase reporter cells, luminescence, 24 h. Potency, µM (highest dose often 38.3 µM), for the others: at the top dose activity change, negative = inhibition, usual class: inhibitors. actives 0.13% (n = 410,000). AID 624418;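 also: loss of luciferase light is scored as toxicity; % is scaled to controls: 0 for no effect and ±100 for the full control effect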
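Step one: seed cells (200 cells/uL, DMEM with 10% Nu serum, 1% pen-strep). Step two: 12-hour incubation at 37 deg C. Step three: pin 23 nL compound, incubate 24 hr. Step four: add luciferase reagent, read luminescence 12 min later.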
GLP1R ag: GLP-1 receptor (human) agonism; Potency, µM (top dose mostly 45.6 µM), for inactives: at the highest dose activation, usual class: activators; HEK293 GLP-1R CRE-luciferase, luminescence, 4-6 h; cells express a hypersensitive GLP-1R form; actives 0.007% (n = 380,000); also: % of control where 0% means no effect
PTHR1 agonist: activates the human parathyroid hormone receptor PTHR1 | Q03431 | HEK293 GP2 PTHR1 cells, GloSensor cAMP luminescence, 1 h | Potency, µM (series often up to 115 µM), inactives show top-dose activation, actives largely listed as activators | actives 0.075% (n = 410,000); also: nearly all actives have a fitted effect of over 55% in size
Target sequence (Q03431 whole entry, looked up): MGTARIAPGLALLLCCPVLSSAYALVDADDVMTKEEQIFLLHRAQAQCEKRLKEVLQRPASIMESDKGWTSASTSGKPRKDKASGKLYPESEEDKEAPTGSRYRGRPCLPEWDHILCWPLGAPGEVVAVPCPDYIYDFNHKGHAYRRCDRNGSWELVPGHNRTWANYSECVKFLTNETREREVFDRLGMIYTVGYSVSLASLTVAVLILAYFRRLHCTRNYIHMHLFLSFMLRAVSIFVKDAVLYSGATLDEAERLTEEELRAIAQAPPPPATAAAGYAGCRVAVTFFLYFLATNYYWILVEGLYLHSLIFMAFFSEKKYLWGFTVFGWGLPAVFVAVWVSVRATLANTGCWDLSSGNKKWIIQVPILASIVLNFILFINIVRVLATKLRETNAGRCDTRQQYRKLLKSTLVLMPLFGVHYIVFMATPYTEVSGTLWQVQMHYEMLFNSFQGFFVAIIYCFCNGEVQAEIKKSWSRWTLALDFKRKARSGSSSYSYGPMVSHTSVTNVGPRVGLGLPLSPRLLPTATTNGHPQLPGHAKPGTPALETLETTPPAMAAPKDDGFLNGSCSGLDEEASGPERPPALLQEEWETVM
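HEK-293-derived GP2 cells expressing PTHR1 and a GloSensor cAMP reporter, 3,000/well, plated overnight, given luciferin plus IBMX (each 0.5 mM as added) for 1 h at 37 °C, then compound for 1 h at 37 °C. Luminescence was read after 15 min at room temperature.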
GLP1R inv ag: GLP-1 receptor (human) inverse agonism; P43220; HEK293 GLP-1R CRE-luciferase, luminescence, 24 h; GLP-1R form is constitutively active; Potency, µM (doses to about 38.3 µM), inactives show at the top dose activity change, negative = inhibition, most hits filed as inhibitors; actives 1.6% (n = 410,000); also: % is scaled to controls: 0 for no effect and ±100 for the full control effect; nearly all actives have a fitted effect of over 55% in size
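Luminescence readout: a drop in cAMP-driven luciferase signal flags inverse agonism at a constitutively active GLP-1R stably expressed in HEK293. Compound exposure lasted 24 hr at 37 deg C, 5% CO2.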
An asterisk follows results filed as active; i = inactive; ? = inconclusive; . = no result given; [ ] = another dose, or the depositor's remark. Calls follow the shape of the dose curve; as a rule, active = well fitted curve in the direction sought with a large enough effect; inconclusive = small, poorly fitted or top-dose-only effect, or another doubt; inactive = no such curve, though single readings can be large; an effect the other way counts as inactive or inconclusive. Potency is read from the fitted curve at half-maximal effect.

SMILES	HEK293 tox	GLP1R ag	PTHR1 agonist	GLP1R inv ag
CCc1cccc(CC)c1NC(=S)NCCc1c(C)[nH]c2ccccc12	?	3%	-14%	10µM*
Cc1ccccc1NC(=O)c1ccc2ccccc2c1	4%	0%	-33%	?
CC(Oc1ccc(Br)cc1)C(=O)Nc1ncn[nH]1 (stereo not given)	12%	.	-14%	-13%
CCCn1nc(C(=O)Nc2nc(-c3ccccn3)cs2)c2ccccc2c1=O	5µM*	-5%	-20%	?
CCN1CCN(CCNC(=O)c2ccc3c(c2)N(Cc2cccc(Cl)c2)C(=O)c2ccccc2S3=O)CC1 (stereo not given)	-24%	4%	12%	?
CCCCCC1CCC(c2n[nH]c(=S)n2C)CC1 (stereo not given)	3.2µM*	8%	i	?
CCCSc1cc(N2CCN(C)CC2)nc(-c2ccc(OC)cc2)n1	-1%	2%	?	8.9µM*
CN(C)c1ccc(C(CNC(=O)COc2ccc(Cl)cc2)N2CCOCC2)cc1 (stereo not given)	1%	.	i	13%
COc1cccc(-c2csc(-c3c(N)c(C(=O)c4ccccc4)n4ccccc34)n2)c1	0%	.	-29%	-13%
COc1ccc2c(c1)CCc1c(C(=O)Nc3ccc(F)c(Cl)c3)noc1-2	-10%	.	i	12%
Fc1ccc(-c2nnc(NC3=NCCCCC3)o2)cc1	0%	-60%	-10%	1µM*
Cc1cccc(-n2c(C)nc3cc(C(=O)NC4CCCCCC4)ccc32)c1	-15%	.	i	?
O=C1[C@@H]2Cc3c([nH]c4ccccc34)C(c3cccc(Br)c3)N2C(=O)CN1C1CCN(Cc2ccccc2)CC1 (stereo not given in full)	?	4%	i	3.2µM*
CC1Cc2ccccc2N1C(=S)NC(=O)c1cccc(Br)c1 (stereo not given)	?	5%	i	?
COc1cc(C=O)ccc1OCCCOc1ccccc1C(=O)O	21%	-4%	-24%[57.5 µM]	2.2µM*
O=C(NCCCCc1ccccc1)c1cccc(NC(=O)C2CCC2)c1	14%	8%	i	14%
CCCCC(C)Sc1nc2c([nH]1)c(=S)n(C)c(=O)n2C (stereo not given)	?	15%	-60%	?
COc1cc(/C=C/c2ccc3cccc(O)c3n2)cc(OC)c1OC	?	17%	i	?
O=C(Nc1nc2cc3c(cc2s1)OCCO3)c1cccc(N2C(=O)CCC2=O)c1	1%	-2%	-95%	?
Cc1nc(S(=O)(=O)N(C)c2ccccc2)c(C#N)c(C)c1Cl	62%	-7%	-93%	5.6µM*
COc1ccc(S(=O)(=O)c2c(C(=O)c3ccc(C)c(C)c3)cnc3ccc(F)cc23)cc1	-22%	.	i	?
Cc1ccc(NC(=O)NCC2CCN(Cc3cccc(Cl)c3)CC2)c(Cl)c1	-4%	1%	i	?
Cc1ccc(Cl)cc1-n1ncc2c(NCCC3=CCCCC3)ncnc21	-8%	.	-23%	8.9µM*
COc1ccc(NC(=O)c2c(C)oc3ccc(O)c(CN4CCCCCC4)c23)cc1	4%	.	i	?
O=C(CN1C(=O)C2(SCC(=O)N2c2cccc(F)c2)c2ccccc21)NCc1ccccc1Cl (stereo not given)	-15%	-1%	-26%	8.9µM*
SMILES	HEK293 tox	GLP1R ag	PTHR1 agonist	GLP1R inv ag
CN(C)C(CNC(=O)c1cc(S(=O)(=O)N(C)c2ccccc2)ccc1Cl)c1ccccc1 (stereo not given)	7%	15%	-15%	10µM*
COc1cccc(Oc2nc(C)nc3c2oc2ccccc23)c1	-2%	.	-47%	0%
Cc1nc(-c2ccc(OCC(C)C)c(C#N)c2)sc1C(=O)O	.	-12%	.	.
O=C(/C=C/c1ccc2c(c1)OCO2)NCCSCc1c(Cl)cccc1Cl	0%	-1%	-4%	10µM*
CC(=O)c1ccc(-c2cccc([C@H]3[C@@H]4C=CC[C@@H](C)[C@@H]4C(=O)N3Cc3ccccc3)c2)cc1	-1%	5%	-1%	10µM*
C/C(=N\NC(=S)NC1CCCCC1)c1ccc(O)cc1	?	27%	?	?
CCCCCCCCCCCCCCCCCC(=O)OC[C@@H](O)[C@H]1OC[C@H](O)[C@H]1O	.	10%	.	.
O=C(CN(Cc1ccc(Br)cc1)S(=O)(=O)c1ccccc1)NCc1ccccn1	14%	-13%	-30%	-22%
O=C(N/N=C/c1ccccc1)c1ccc(OCc2ccccc2)cc1	-8%	7%	-12%	-11%
CCN(CC)C(=O)CSc1nc2ccccc2c(=O)n1CC1CCCCC1	-9%	16%	-22%[57.5 µM]	5.6µM*
S=C(NC1CCCCC1)N(CCc1nc2ccccc2[nH]1)C1CCCC1	?	-5%	-2%	10µM*
CCc1ccc(S(=O)(=O)c2nnn3c2nc(NC2CCCCCC2)c2sccc23)cc1	-4%	.	i	24%
Cc1onc(-c2ccccc2)c1C(=O)OCC(=O)Nc1ccc(Cl)cc1	-8%	0%	-40%	11µM*
CCOC(=O)C(Sc1cc(-c2ccccc2)nc2ncnn12)C(C)=O (stereo not given)	3.5µM*	1%	i	?
C=C(C1=CCN(S(=O)C(C)(C)C)[C@H]1CCO)c1ccccc1 (stereo not given in full)	22%	-1%	-9%	11µM*
COc1cccc(NC(=O)COC(=O)c2c3c(nc4ccccc24)CCC(C)C3)c1 (stereo not given)	?	-20%	?	5µM*
CCC(C(=O)Nc1cccc(S(=O)(=O)N(C)c2ccccc2)c1)c1ccccc1 (stereo not given)	5%	-3%	-19%	7.1µM*
C=C(C)CNC(=S)N=Nc1c(O)[nH]c2ccc([N+](=O)[O-])cc12	4.5µM*	10%	-6%	-73%
COc1ccccc1CNc1nc2c(S(=O)(=O)c3ccc(C)c(C)c3)nnn2c2ccc(Cl)cc12	-1%	.	-20%	3%
CCOc1cccc(C(=O)Nc2ccc(S(=O)(=O)N(Cc3ccccc3)c3ccccc3)cc2)c1	2%	.	-16%	3.2µM*
S=C(NCCCN1CCOCC1)N1CCN(c2nc(-c3ccc(Cl)cc3)cs2)CC1	?	-6%	-29%	3.5µM*
c1ccc2c(c1)CC/C2=N/Nc1nc2ccccc2[nH]1	3.5µM*	0%	i	?
O=C(CC1CC2CCC1C2)OCC(=O)c1c[nH]c2ccccc12 (stereo not given)	-21%	4%	-26%	10µM*
COc1cc(OC)cc(N2C(=O)N(CC(=O)c3ccc(F)cc3)c3ccccc3S2(=O)=O)c1	-5%	.	-3%	1%

From PubChem
